Test results published in PubChem BioAssay (NCATS).
Inconclusive results are not listed. Activity calls are given as the source filed them. Unless noted, the call rests on the fitted dose curve.

Test system: not listed separately
Assay: qHTS for Inhibitors of the Functional Ribonucleoprotein Complex (vRNP) of Lymphocytic Choriomeningitis Arenaviruses (LCMV): Viability assay - alamar blue signal for LCMV Primary Screen (AID 1347085; calls by dose curve; tested in HEK293 reporter line; further: nearly all actives have a fitted effect of over 80% in size)
Conditions: alamar blue viability counter-screen, LCMV vRNP screen cells; series mostly up to 57.5 µM; activity change, negative = lower viability: at the top concentration
On the % scale 0 is the no-effect control and ±100 the full control effect; potency means the concentration at half of the fitted maximal effect.

SMILES | activity change, negative = lower viability | Potency
COC(=O)C1=CO[C@@H](O[C@@H]2O[C@H](CO)[C@@H](O)[C@H](O)[C@H]2O)C2C1CC(O)O[C@H]2C (stereo not given in full) | -0.428% (inactive) | –
O=C1CC(c2ccc(O[C@@H]3OC(CO)[C@@H](O)C(O)C3O)cc2)Oc2cc(O)ccc21 (stereo not given in full) | 5.08% (inactive) | –
CC=C(C)C(=O)OC1CCN2CC=C(COC(=O)C(O)(C(C)OC)C(C)(C)O)C12 (stereo not given) | 9.72% (inactive) | –
O=c1c(O)c(-c2ccccc2O)oc2cc(O)cc(O)c12 | 7.72% (inactive) | –
CCN(CC)CCNC(=O)c1c(C)[nH]c(C=C2C(=O)Nc3ccc(F)cc32)c1C | – | 49.8 µM (active)
CSCC[C@@H](N)C(=O)O | -7.75% (inactive) | –
COc1c2c(c(OC)c3c1c(=O)c1ccccc1n3C)OCO2 | 1.81% (inactive) | –
CO[C@H]1C[C@H](O[C@H]2[C@H](C)O[C@@H](O[C@@H]3/C(C)=C/C[C@@H]4C[C@@H](C[C@]5(C=C[C@H](C)[C@@H](C6CCCCC6)O5)O4)OC(=O)[C@@H]4C=C(C)[C@@H](O)[C@H]5OC/C(=C\C=C\[C@@H]3C)[C@]54O)C[C@@H]2OC)O[C@@H](C)[C@@H]1O | 19.8% (inactive) | –
COc1ccc(CC2c3cc(OC)c(OC)cc3CCN2C)cc1O (stereo not given) | -6.22% (inactive) | –
CN=C(N)NCCC[C@H](N)C(=O)O | -1.79% (inactive) | –
CC(C)=CC(=O)O[C@@H]1Cc2cc3ccc(=O)oc3cc2OC1(C)C | 17% (inactive) | –
CCNC(=O)Nc1ccc(-c2nc3c(c(N4CCOC[C@H]4C)n2)CCN(C2COC2)C3)cc1 | – | 3.06 µM (active)
COc1c2ccoc2nc2c(OC)c(O[C@@H]3O[C@H](C)[C@@H](O)[C@@H](O)[C@H]3O)ccc12 | -11.4% (inactive) | –
N#CC(=C(O)c1ccc(Cl)cc1Cl)c1nc2cc(Cl)ccc2c(=O)[nH]1 | -3.51% (inactive) | –
NCC(O)C1CCCCCCC1 (stereo not given) | 7.11% (inactive) | –
CCCCCCCC/C=C/CCCOC(C)=O | -2.43% [at 115 µM] (inactive) | –
C[C@@H]1NC(=O)N[C@@H]1CCCCCC(=O)O | 9.02% (inactive) | –
COC1[C@@H](O[C@@H]2O[C@H](C)[C@@H](O[C@H]3C[C@@](C)(O)[C@H](OC(=O)CC(C)C)[C@H](C)O3)[C@H](N(C)C)[C@H]2O)[C@@H](CC=O)C[C@@H](C)[C@@H](O)/C=C/C=C/C[C@@H](C)OC(=O)C[C@H]1OC(C)=O (stereo not given in full) | 38.5% [at 24.7 µM] (inactive) | –
CC1=CCC(=C(C)C)CC1 | 16.8% [at 115 µM] (inactive) | –
CCc1cc(C(C)=NOCc2ccc(C3CCCCC3)c(C(F)(F)F)c2)ccc1CN1CC(C(=O)O)C1 | -13% (inactive) | –

SMILES | activity change, negative = lower viability | Potency
C=C[C@@H](C1=CC(=O)C(OC)=C(OC)C1=O)c1ccccc1 | 6.02% (inactive) | –
COc1ccc(C(=O)OC2CC[C@@]3(C)C4CCC5[C@]6(O)C[C@H](O)[C@@]7(O)C(CN8CC(C)CCC8[C@@]7(C)O)[C@]6(O)C[C@@]53O[C@]24O)cc1OC (stereo not given in full) | 8.55% (inactive) | –
O=C(O)C1=CO[C@@H](O[C@@H]2O[C@H](CO)[C@H](O)[C@H](O)[C@H]2O)[C@@H]2C(CO)=CC[C@H]12 | 8.11% (inactive) | –
SC1CCCC1 | 19.3% [at 115 µM] (inactive) | –
C[C@@H](O)CCC[C@H](O)/C=C/[C@@H]1[C@@H](C/C=C\CCCC(=O)O)[C@@H](O)C[C@H]1O | -64.4% [at 0.757 µM] (inactive) | –
COc1cc(OC)cc(-c2ccc3ncc4ccc(=O)n(-c5ccc(N6CCNCC6)c(C(F)(F)F)c5)c4c3c2)c1 | – | 1.93 µM (active)
CC(C)C(=O)OCCc1ccccc1 | -30.3% [at 115 µM] (inactive) | –
NC(C(=O)O)C1ON=C(Cl)C1O (stereo not given) | 11.2% (inactive) | –
COc1cc(CCc2ccccc2)c(C(=O)O)c(O)c1CC=C(C)C | 2.67% (inactive) | –
CCC(C)(C)O | 6.07% [at 115 µM] (inactive) | –
NC1=NCCCC1 | 4.29% (inactive) | –
COC1=CC(=O)[C@@]2([C@@H]1O)[C@@H](Cl)C[C@]13C(OC)=C(OC)C(=O)C[C@]21CCN3C | -0.456% (inactive) | –
CCCCCCCC1CCC(=O)O1 (stereo not given) | 4.84% [at 115 µM] (inactive) | –
CN1C(=O)[C@@H]2C[C@@]3([C@@]45C[C@H]6C(=O)N(C)[C@@H](Cc7ccccc7)C(=O)N6[C@@H]4Nc4ccccc45)c4ccccc4N[C@H]3N2C(=O)[C@@H]1Cc1ccccc1 | 12.5% (inactive) | –
c1ccc2c3c([nH]c2c1)C1(CCCCC1)NCC3 | 3.99% (inactive) | –
C=CC(=O)CCCCC | 4.39% [at 115 µM] (inactive) | –
CC12CCC(C1)C(C)(C)C2=O (stereo not given) | 11.9% (inactive) | –
C=CCc1ccc(O)c(-c2cc(CC=C)ccc2O)c1 | 4.55% (inactive) | –
C[C@@H]1CC2OC(=O)[C@@]3(C)C(=O)CC[C@@](C)(C23)[C@@]1(O)CCc1ccoc1 (stereo not given in full) | 15% (inactive) | –
C=C1CCC2[C@](C)(CO)C(O)CC[C@]2(C)C1CC=C1C(=O)OCC1O (stereo not given in full) | 7.47% [at 115 µM] (inactive) | –

Target: Nucleoprotein (Lymphocytic choriomeningitis virus (strain Armstrong)) (UniProt P09992)
Sequence (P09992 whole entry, looked up): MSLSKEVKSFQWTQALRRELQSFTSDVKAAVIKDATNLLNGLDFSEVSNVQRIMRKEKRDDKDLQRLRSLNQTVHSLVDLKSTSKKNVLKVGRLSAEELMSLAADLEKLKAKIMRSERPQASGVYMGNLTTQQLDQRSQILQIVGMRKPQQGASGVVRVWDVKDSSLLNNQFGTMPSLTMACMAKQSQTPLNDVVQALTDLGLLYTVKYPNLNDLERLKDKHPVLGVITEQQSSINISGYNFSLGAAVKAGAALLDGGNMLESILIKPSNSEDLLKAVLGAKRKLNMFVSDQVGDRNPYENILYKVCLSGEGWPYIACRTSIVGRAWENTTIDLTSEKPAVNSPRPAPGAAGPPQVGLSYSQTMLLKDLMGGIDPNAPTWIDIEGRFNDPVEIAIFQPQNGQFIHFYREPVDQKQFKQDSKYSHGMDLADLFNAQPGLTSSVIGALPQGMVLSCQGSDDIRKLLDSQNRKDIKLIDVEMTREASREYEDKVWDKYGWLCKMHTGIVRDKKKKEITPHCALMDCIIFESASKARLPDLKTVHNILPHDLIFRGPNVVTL
Assay: qHTS for Inhibitors of the Functional Ribonucleoprotein Complex (vRNP) of Lymphocytic Choriomeningitis Arenaviruses (LCMV): LCMV Primary Screen - GLuc reporter signal (AID 1347086); further: nearly all actives have a fitted effect of over 70% in size
Conditions: LCMV minigenome vRNP cell assay, Gaussia luciferase reporter; series mostly up to 57.5 µM; activity change, negative = inhibition: at the top concentration

SMILES | activity change, negative = inhibition | Potency
COC(=O)C1=CO[C@@H](O[C@@H]2O[C@H](CO)[C@@H](O)[C@H](O)[C@H]2O)C2C1CC(O)O[C@H]2C (stereo not given in full) | 9.94% (inactive) | –
O=C1CC(c2ccc(O[C@@H]3OC(CO)[C@@H](O)C(O)C3O)cc2)Oc2cc(O)ccc21 (stereo not given in full) | 5.38% (inactive) | –
CC=C(C)C(=O)OC1CCN2CC=C(COC(=O)C(O)(C(C)OC)C(C)(C)O)C12 (stereo not given) | 66.6% (inactive) | –
O=c1c(O)c(-c2ccccc2O)oc2cc(O)cc(O)c12 | 3.35% (inactive) | –
CCN(CC)CCNC(=O)c1c(C)[nH]c(C=C2C(=O)Nc3ccc(F)cc32)c1C | – | 44.4 µM (active)
CSCC[C@@H](N)C(=O)O | -2.59% (inactive) | –
COc1c2c(c(OC)c3c1c(=O)c1ccccc1n3C)OCO2 | 20.2% (inactive) | –
CO[C@H]1C[C@H](O[C@H]2[C@H](C)O[C@@H](O[C@@H]3/C(C)=C/C[C@@H]4C[C@@H](C[C@]5(C=C[C@H](C)[C@@H](C6CCCCC6)O5)O4)OC(=O)[C@@H]4C=C(C)[C@@H](O)[C@H]5OC/C(=C\C=C\[C@@H]3C)[C@]54O)C[C@@H]2OC)O[C@@H](C)[C@@H]1O | 0.2% (inactive) | –
COc1ccc(CC2c3cc(OC)c(OC)cc3CCN2C)cc1O (stereo not given) | 6.86% (inactive) | –
CN=C(N)NCCC[C@H](N)C(=O)O | -4.62% (inactive) | –
CC(C)=CC(=O)O[C@@H]1Cc2cc3ccc(=O)oc3cc2OC1(C)C | -31.7% (inactive) | –
CCNC(=O)Nc1ccc(-c2nc3c(c(N4CCOC[C@H]4C)n2)CCN(C2COC2)C3)cc1 | – | 1.53 µM (active)
COc1c2ccoc2nc2c(OC)c(O[C@@H]3O[C@H](C)[C@@H](O)[C@@H](O)[C@H]3O)ccc12 | -2.48% (inactive) | –
N#CC(=C(O)c1ccc(Cl)cc1Cl)c1nc2cc(Cl)ccc2c(=O)[nH]1 | 15.1% (inactive) | –
NCC(O)C1CCCCCCC1 (stereo not given) | 11.8% (inactive) | –
CCCCCCCC/C=C/CCCOC(C)=O | -9.05% [at 115 µM] (inactive) | –
C[C@@H]1NC(=O)N[C@@H]1CCCCCC(=O)O | 16.8% (inactive) | –
COC1[C@@H](O[C@@H]2O[C@H](C)[C@@H](O[C@H]3C[C@@](C)(O)[C@H](OC(=O)CC(C)C)[C@H](C)O3)[C@H](N(C)C)[C@H]2O)[C@@H](CC=O)C[C@@H](C)[C@@H](O)/C=C/C=C/C[C@@H](C)OC(=O)C[C@H]1OC(C)=O (stereo not given in full) | -13.3% [at 24.7 µM] (inactive) | –
CC1=CCC(=C(C)C)CC1 | 22.9% [at 115 µM] (inactive) | –
CCc1cc(C(C)=NOCc2ccc(C3CCCCC3)c(C(F)(F)F)c2)ccc1CN1CC(C(=O)O)C1 | -34.2% (inactive) | –

SMILES | activity change, negative = inhibition | Potency
C=C[C@@H](C1=CC(=O)C(OC)=C(OC)C1=O)c1ccccc1 | -1.31% (inactive) | –
COc1ccc(C(=O)OC2CC[C@@]3(C)C4CCC5[C@]6(O)C[C@H](O)[C@@]7(O)C(CN8CC(C)CCC8[C@@]7(C)O)[C@]6(O)C[C@@]53O[C@]24O)cc1OC (stereo not given in full) | 3.17% (inactive) | –
O=C(O)C1=CO[C@@H](O[C@@H]2O[C@H](CO)[C@H](O)[C@H](O)[C@H]2O)[C@@H]2C(CO)=CC[C@H]12 | 6.54% (inactive) | –
SC1CCCC1 | 9.75% [at 115 µM] (inactive) | –
C[C@@H](O)CCC[C@H](O)/C=C/[C@@H]1[C@@H](C/C=C\CCCC(=O)O)[C@@H](O)C[C@H]1O | -26.1% [at 0.757 µM] (inactive) | –
COc1cc(OC)cc(-c2ccc3ncc4ccc(=O)n(-c5ccc(N6CCNCC6)c(C(F)(F)F)c5)c4c3c2)c1 | – | 3.06 µM (active)
CC(C)C(=O)OCCc1ccccc1 | 2.32% [at 115 µM] (inactive) | –
NC(C(=O)O)C1ON=C(Cl)C1O (stereo not given) | 2.52% (inactive) | –
COc1cc(CCc2ccccc2)c(C(=O)O)c(O)c1CC=C(C)C | -3.44% (inactive) | –
CCC(C)(C)O | 9.85% [at 115 µM] (inactive) | –
NC1=NCCCC1 | -0.474% (inactive) | –
COC1=CC(=O)[C@@]2([C@@H]1O)[C@@H](Cl)C[C@]13C(OC)=C(OC)C(=O)C[C@]21CCN3C | 4.41% (inactive) | –
CCCCCCCC1CCC(=O)O1 (stereo not given) | 13.2% [at 115 µM] (inactive) | –
CN1C(=O)[C@@H]2C[C@@]3([C@@]45C[C@H]6C(=O)N(C)[C@@H](Cc7ccccc7)C(=O)N6[C@@H]4Nc4ccccc45)c4ccccc4N[C@H]3N2C(=O)[C@@H]1Cc1ccccc1 | -4.86% (inactive) | –
c1ccc2c3c([nH]c2c1)C1(CCCCC1)NCC3 | 10.8% (inactive) | –
C=CC(=O)CCCCC | -0.671% [at 115 µM] (inactive) | –
CC12CCC(C1)C(C)(C)C2=O (stereo not given) | 4.07% (inactive) | –
C=CCc1ccc(O)c(-c2cc(CC=C)ccc2O)c1 | 23.8% (inactive) | –
C[C@@H]1CC2OC(=O)[C@@]3(C)C(=O)CC[C@@](C)(C23)[C@@]1(O)CCc1ccoc1 (stereo not given in full) | 0.834% (inactive) | –
C=C1CCC2[C@](C)(CO)C(O)CC[C@]2(C)C1CC=C1C(=O)OCC1O (stereo not given in full) | 37.9% [at 115 µM] (inactive) | –
